IDE cell activ – activators of human insulin-degrading enzyme in cells. HEK cells, FAbeta-B cleavage, fluorescence polarization; 0% vehicle, 100% cell-free pure enzyme wells. P14735. 340,000 tested, 0.073% active. activation, % at 5.96 µM;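 active = activation above the mean of all tested compounds plus 3 SD, set per screening campaign, cut at about 17% in these data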
LANA-H2B inh – blocks KSHV LANA binding to histone H2A/H2B; cell-free LANA-H2A/H2B peptide, fluorescence polarization; inhibition, % (test concentration not listed); 320,000 tested, 0.6% active; in the data active = inhibition mostly above about 10%, no sharp cut-off; inactive = mostly below about 6.7%
Target sequence (Q9QR71 whole entry, looked up): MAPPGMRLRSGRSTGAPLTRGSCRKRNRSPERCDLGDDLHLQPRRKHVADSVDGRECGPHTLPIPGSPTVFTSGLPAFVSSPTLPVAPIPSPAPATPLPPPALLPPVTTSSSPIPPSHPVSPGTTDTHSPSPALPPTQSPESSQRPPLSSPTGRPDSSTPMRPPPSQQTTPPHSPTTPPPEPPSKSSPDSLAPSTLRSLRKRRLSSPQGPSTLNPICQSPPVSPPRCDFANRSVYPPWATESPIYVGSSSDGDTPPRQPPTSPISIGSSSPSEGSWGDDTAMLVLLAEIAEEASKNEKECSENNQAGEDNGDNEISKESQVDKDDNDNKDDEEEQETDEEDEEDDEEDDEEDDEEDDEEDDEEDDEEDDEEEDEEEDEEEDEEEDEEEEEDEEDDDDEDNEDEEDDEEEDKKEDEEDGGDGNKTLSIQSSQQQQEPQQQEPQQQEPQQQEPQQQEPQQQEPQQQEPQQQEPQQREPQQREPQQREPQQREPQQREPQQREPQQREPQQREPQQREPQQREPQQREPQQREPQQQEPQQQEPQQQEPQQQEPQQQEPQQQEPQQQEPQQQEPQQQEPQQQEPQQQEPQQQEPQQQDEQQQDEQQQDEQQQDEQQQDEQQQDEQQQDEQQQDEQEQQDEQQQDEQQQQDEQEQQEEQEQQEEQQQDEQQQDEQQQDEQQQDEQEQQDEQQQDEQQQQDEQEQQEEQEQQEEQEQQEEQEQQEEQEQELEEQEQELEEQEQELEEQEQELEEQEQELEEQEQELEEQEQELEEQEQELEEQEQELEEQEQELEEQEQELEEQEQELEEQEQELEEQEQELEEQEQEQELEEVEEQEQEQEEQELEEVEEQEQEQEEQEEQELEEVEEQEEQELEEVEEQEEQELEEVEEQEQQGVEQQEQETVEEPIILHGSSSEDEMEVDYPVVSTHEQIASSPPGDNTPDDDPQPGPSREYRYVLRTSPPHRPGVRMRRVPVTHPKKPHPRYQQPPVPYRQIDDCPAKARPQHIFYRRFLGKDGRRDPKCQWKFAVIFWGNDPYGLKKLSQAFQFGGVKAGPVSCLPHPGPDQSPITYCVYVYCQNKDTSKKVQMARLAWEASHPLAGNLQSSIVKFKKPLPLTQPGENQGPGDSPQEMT
IDE cell inh – cellular human IDE inhibition; P14735; HEK cells, FAbetaB cleavage, fluorescence polarization; inhibition, % at 5.59 µM; 320,000 tested, 0.41% active;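 active = percent inhibition above the average of all tested compounds plus 3 SD, set per screening campaign, cut at about 16% in these data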;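 also: IDE supplied by intact live HEK cells; FP after avidin binding of uncleaved biotin substrate so inhibition keeps polarization high; 0% = DMSO wells and 100% = 60 µM reference IDE inhibitor Ii1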
HDAC3 inhib – blocks human histone deacetylase 3; inhibition, % at 8.3 µM; AID 2718; 320,000 tested, 0.15% active; recombinant HDAC3, fluorogenic peptide/trypsin coupled, fluorescence; in the data active = inhibition above about 26%, passing the limit was not always enough
* marks the source's active call; other numbers are inactive results; x = no result shown; + = active, no number; ! = not confirmed by another sample. Only some compounds are listed: those with a hit (about 1.1% of all), similar ones and a draw of the others.

SMILES	IDE cell activ	LANA-H2B inh	IDE cell inh	HDAC3 inhib
C#CCOCCOCCOCCNc1nc(N2CCN(C(=O)CCCCCCCCCCNC(=O)[C@H](CCCCN)n3cc(CCO)nn3)CC2)nc(N2CCN(C(=O)CCCCCCCCCCNC(=O)[C@H](CCCN=C(N)N)n3cc(C[C@@H](C)CC)nn3)CC2)n1	40*	-42	1	29*
CCCC[n+]1c(C)sc2ccc(C)cc21	-5	3	-1	3
O=C(CSc1ccc([N+](=O)[O-])cn1)Nc1ccccc1N1CCOCC1	2	0	0	-16
Cc1cccc(OCC(=O)NCC(=O)N/N=C/c2cccs2)c1	4	6	-1	2
CCS(=O)(=O)C1=NN2C(=N)/C(=C\c3ccc(OC(=O)c4ccco4)c(Br)c3)C(=O)N=C2S1	x	-2	9	39*
O=C(COC(=O)CCc1nc2ccccc2c(=O)[nH]1)Nc1ccccc1	2	24*	4	1
CCOc1ccccc1CN1CCNC(=O)C1CC(=O)NCCc1ccccn1 (stereo not drawn)	1	99*	1	-4
COc1cc(Cl)cc(/C=C/c2ccc3ccccc3n2)c1OC(C)=O	-10	8	5	-4
CCOc1ccc(NC(=O)COc2ccc(S(=O)(=O)N3CCOCC3)cc2)cc1	0	-8	4	0
CC(C)(C)OC(=O)[C@H](Cc1ccccc1)NC(=O)c1nc[nH]c1C(=O)NCCCCCN	4	2	1	2
COC(=O)C1C=CC(OC2OC(COC(C)=O)C(OC(C)=O)C(OC(C)=O)C2OC(C)=O)n2c(=O)n(-c3ccccc3)c(=O)n21 (stereo not drawn)	3	x	x	x
CC(C)NC(=O)C(c1ccc(F)cc1)N(C(=O)CCC(=O)Nc1ccccn1)C1CCCC1 (stereo not drawn)	5	-2	3	-4
N/C(=N/OS(=O)(=O)c1ccc([N+](=O)[O-])cc1)c1ccncc1	2	37*	0	4
CC(C)OCCCNC(=O)CN1C(=O)CSc2ccc(S(=O)(=O)N3CCCCC3)cc21	4	22*	-3	2
O=C(COC(=O)C1CC2CCCC(C1)C2=O)NNC(=O)c1ccccc1F (stereo not drawn)	4	34*	5	0
COc1ccc(C)cc1NC(=O)C1CC(=O)N(Cc2ccco2)C1 (stereo not drawn)	2	13*	12	-6
COc1ccc(CCN2CCCC(CN(C)C(=O)c3ccoc3)C2)cc1 (stereo not drawn)	7	15*	x	-2
CCOC(=O)C(O)(NC(=O)c1cccnc1)C(F)(F)F (stereo not drawn)	4	-2	5	42*
COc1cccc(CN2CCNC(=O)C2CC(=O)NCCCN2CCCC2=O)c1 (stereo not drawn)	9	3	-1	1
O=C(Nc1ccccc1)C(=O)Nc1ccc2c(c1)N(C(=O)C1CC1)CCC2	2	-2	2	-3
Cc1ccc2oc(=O)c(/C=C(\O)c3ccco3)nc2c1	3	4.3*	-4	0
N#C/C(=C/c1ccc(N2CCOCC2)o1)c1ccc(Cl)cc1	-48	10*	14	0
CC(=O)Nc1cc2c(cc1C(=O)c1ccccc1)OCCO2	18*	3	-3	-2
COC(=O)CC1=C(C(=O)OC)C(c2cc(OC)c(OC)cc2OC)C(C#N)=C(N)O1 (stereo not drawn)	2	14*	12	-3
Cc1nnsc1NC(=O)OCc1ccc(C(C)(C)C)cc1	8	-12	1	5
SMILES	IDE cell activ	LANA-H2B inh	IDE cell inh	HDAC3 inhib
NNC(=O)c1cccc(COc2ccc3c(c2)CCC3)c1	3	0	0	-2
C#CCOCCOCCOCCNc1nc(N2CCN(C(=O)CCCCCCCCCCNC(=O)[C@@H](CCSC)n3cc(CCO)nn3)CC2)nc(N2CCN(C(=O)CCCCCCCCCCNC(=O)[C@H]([C@@H](C)CC)n3cc(CCCCN=C(N)N)nn3)CC2)n1	46*	-7	5	20
COc1ccc(OC)c(CCNC(=O)Cn2nc(C)c3c(C)n(-c4ccc(C)cc4)nc3c2=O)c1	2	1	0	9
COc1ccc(CCN(C)Cc2ccc(C(=O)Nc3ccccc3)cc2)cc1OC	5	2	1	-7
CCc1ccc(S(=O)(=O)/N=C2\C=C(NS(=O)(=O)c3ccccc3)C(=O)c3ccccc32)cc1	1	x	x	x
CCN(CC)CCN1C(=O)C(=O)/C(=C(/O)c2ccc(S(=O)(=O)N3CCOCC3)cc2)C1c1ccc(C(C)C)cc1 (stereo not drawn)	-2	2	-1	-4
O=C(C[C@H]1C/C=C\C[C@@H](Cc2ccc(F)cc2)C(=O)O[C@H](c2ccccc2)CNC1=O)N[C@@H](CO)Cc1ccccc1	3	0	0	-1
O=C(CCCCCNC(=S)Nc1ccccc1)C[N+](=O)[O-]	6	-3	-4	29*
O=C1CC2(CCCC2)CC(=O)N1c1ccccc1	30*	-3	-1	4
CCn1c(SCc2nc3sc(C(=O)O)c(C)c3c(=O)[nH]2)nnc1-c1ccc(Cl)cc1	4	+	-3	1
COc1ccc(N(C(=O)c2snc(C(N)=O)c2N)C(C(=O)NC2CCCCC2)c2ccc(F)cc2)c(OC)c1 (stereo not drawn)	5	18*	-5	-3
C=CCOC(=O)C1=C[C@H](c2coc3ccccc3c2=O)C[C@H](OCCCCO)O1	3	0	1	0
Cc1ccc(C)c(NC(=O)CCN2CCCCC2)c1	4	-3	-1	-2
CCn1ccnc1CN(C)Cc1cn(-c2cc(C)ccc2C)nc1-c1ccccc1	8	20*	-3	6
C#CCOCCOCCOCCNc1nc(N2CCN(C(=O)CCCCCCCCCCNC(=O)Cn3cc(C[C@@H](C)O)nn3)CC2)nc(N2CCN(C(=O)CCCCCCCCCCNC(=O)[C@H](CCCCN)n3cc(C[C@@H](C)CC)nn3)CC2)n1	30*	-17	-4	9
COCCC1CCCCN1C(=O)c1cccc(OC2CCN(S(C)(=O)=O)CC2)c1 (stereo not drawn)	3	17*	x	10
Cc1cccc(N2CCN(C(=O)Cc3ccccc3[N+](=O)[O-])CC2)c1C	3	21*	0	-1
CC(Oc1ccc2c(-c3ccccc3)cc(=O)oc2c1)C(=O)N1CCC[C@@H]1C(N)=O (stereo partly drawn)	1	-10	-1	-4
CCCN1CCc2c(sc(NC(=O)c3ccc(S(=O)(=O)N(C)c4ccccc4)cc3)c2C(=O)NC)C1	-9	1	5	-3
Oc1ccccc1Nc1ccccn1	-1	-2	2	3
COC(=O)CCC/C=C1/SCC(NC(=O)c2ccccc2)/C1=N/O (stereo not drawn)	4	5	0	1
Cc1ccc(CCN2CC(C(=O)N3CCN(c4ccc(F)cc4)CC3)CC2=O)cc1 (stereo not drawn)	-9	22*	3	-2
CC1=CC(=C(C#N)C#N)c2ccccc2N1C	0	46*	-1	1
N#Cc1c(NC(=S)NC(=O)c2ccccc2)sc2c1CCN(CCc1ccccc1)C2	x	2	74*	7
COc1ccc2ccccc2c1C1CC(=O)N2CN(C3CCCCC3)CSC2=C1C#N (stereo not drawn)	-4	1	2	43*
Cc1coc2c(C)c3oc(=O)c(CCC(=O)N4C[C@H]5C[C@@H](C4)c4cccc(=O)n4C5)c(C)c3cc12	-3	-6	-1	-15
C[N+](C)(CCOc1ccccc1)Cc1ccccc1 (tested in a mixture with another compound)	-3	4	5	-1
